Data on 63 molecules can be found in PubChem BioAssay AID1626 (SRMLSC, 2009).

About 2,000 (0.91%) of roughly 220,000 compounds were called active. About 2% were inconclusive and are not listed. A selection follows. Entries with a potency or affinity are not part of this list. Values without a mark were called inactive. No stated cut-off is given here; in the data, inconclusive means inhibition above about 80% without an active follow-up result; inactive means below that; test concentration not stated here.

The nature of this experiment: M. tuberculosis H37Rv growth inhibitors, H37Rv strain (AID 1626).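 Further: bacteria incubated seven days before Alamar blue readout; 0% = bacteria only wells and 100% = bacteria with antibiotic wells.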 To be noted: stronger effect = higher value, concentration not given here.
For `O=C(Nc1ccc2oc(-c3ccccc3Cl)nc2c1)c1ncn[nH]1`, the inhibition was 6.26%. As to `Cc1[nH]nc(NNC(=O)c2ccccc2)c1[N+](=O)[O-]`, the inhibition was -6.74%.

As to `O=C1NC(=O)N(c2ccccc2)C(=O)/C1=C\C=C\c1ccccc1`, the inhibition was -3.04%. The result for `O=C1NC(=O)N(c2ccccc2)C(=O)/C1=C/C=C/c1ccco1` reads -5.19%; that for `CN1C(=O)OC2(C)CCc3ccccc3C12C` (stereo not drawn), -7.1%.

Take `Cc1cc(NCCO)nc(-n2nc(C)cc2C)n1`: the inhibition is 8.23%. The value for `Cc1cc(C)n(-c2nc(Nc3ccccc3)nc(-n3nc(C)cc3C)n2)n1` was -2.93%. The value for `Cc1ccccc1Nc1nc(N)nc(CCl)n1` was 77.4%; that for `CNc1nc(C)nc(-n2nc(C)cc2C)n1` was 6.41%; that for `Cc1cc(C)n(-c2nc(C)nc(N)n2)n1` was -4.82%. As to `CC(=O)c1nnn(-c2nc(N)nc(N(c3ccccc3)c3ccccc3)n2)c1C`, the inhibition is 3%. As for `CC(C)Nc1nc(NC(C)C)nc(Nn2cnnc2)n1`, the inhibition was -7.25%. As to `Cc1cc(C)n(-c2nc(N(C)C)nc(N(C)C)n2)n1`, the inhibition was -2.29%. As for `CCC1CCc2c(sc(NC(=O)C3c4ccccc4Oc4ccccc43)c2C(N)=O)C1` (stereo not drawn), the inhibition was 5.29%. With `O=C(NC(=S)NCC1CCCO1)c1ccc(Cl)cc1` (stereo not drawn), the inhibition was 2.47%. For the molecule `O=C(NCc1ccccc1)c1onc(CSc2ccccc2)c1C(=O)NCC1CC1`, the inhibition was -10.4%. In the case of `CC(C)c1nnc(NC(=O)CSc2nnc(-c3ccco3)o2)s1`, the inhibition was -0.02%. `O=C(Cn1c(=O)n(-c2ccccc2)c(=O)c2sccc21)NCc1ccccc1`: the inhibition is -8%.

On to `CN(C)S(=O)(=O)c1cccc(C(=O)NCC2CCCO2)c1` (stereo not drawn), for which the inhibition is 4.28%. Consider `CC(=O)c1c(C)[nH]c(C(=O)NCc2cccc(Cl)c2)c1C`, for which the inhibition was -6.84%. As for `Cc1nnc(Sc2cc(C(=O)NCc3ccco3)c3ccccc3n2)s1`, the inhibition is 0.09%. Turning to `CCCCNc1nc(-c2ccccc2)nc(-n2ccnc2)n1`, the inhibition was 1.24%. Regarding `CC(C)Nc1nc(-c2ccccc2)nc(-n2ccnc2)n1`, the inhibition was 8.64%. Consider `Cc1cc(C)n(-c2nnc(NC(C)(C)C)nn2)n1`, for which the inhibition is -8.78%.

Turning to `Cc1cc(C)n(-c2nnc(NCc3ccc(Cl)cc3)nn2)n1`, the inhibition was 8.99%. `Cc1sc2nc(CN3CCCC3)nc(N3CCN(C(=O)c4ccco4)CC3)c2c1C`: the inhibition is -1.07%.

As for `Cc1ccccc1CC1(CO)CCCN(Cc2ccc(C#CC(C)(C)O)cc2)C1` (stereo not drawn), the inhibition is 8.42%.

Regarding `COc1cccc(CN2CCC(C(=O)N3CCN(c4ccccc4F)CC3)CC2)c1`, the inhibition is -8.97%. As to `CCOC(=O)c1cccc(NC(=O)N[C@@H](C)C(=O)OC)c1`, the inhibition was -9.35%.

Turning to `CC(=O)c1ccc(-n2cc(-c3ccc(C(C)(C)C)cc3)[n+]3c2SCCC3)cc1`, the inhibition was 40.7%. Consider `COc1ccc(-c2cn(-c3ccc(Br)cc3)c3[n+]2CCS3)cc1`, for which the inhibition is 5.88%. In the case of `N#Cc1c(/N=C/C=C/c2ccccc2)sc2c1CCCC2`, the inhibition is -4.34%. In the case of `Cc1cccc(OCC2=NS(=O)(=O)c3ccccc3N2)c1`, the inhibition is -21.3%.

As for `CCCCOC(=O)c1ccc(NC(=O)CSc2nncn2C)cc1`, the inhibition was 53.2%. With `CCOC(=O)c1ccc(NC(=O)CSc2nnnn2CCCO)cc1`, the inhibition was 68.7%. `COc1ccc(NC(=O)CSc2nnnn2C)cc1`: the inhibition is -5.32%. `Cc1cc(C)nc(SCC(=O)Nc2nc(-c3ccccc3)c(-c3ccccc3)o2)n1`: the inhibition is 5.45%. The value for `Cn1nnnc1SCC(=O)Nc1ccccc1-c1ccccc1` was 36.5%; that for `Cn1nnnc1SCC(=O)Nc1ccc(Oc2ccccc2)cc1` was 57.4%; that for `CCOC(=O)c1oc2ccc(S(=O)(=O)Nc3ccc4c(c3)n(C)c(=O)n4C)cc2c1C` was -1.98%. As to `O=C1CCCC2=C1C(c1ccsc1)CC(=O)N2c1ccccc1F` (stereo not drawn), the inhibition is -5.2%. Consider `CCN(CC)CCCNC(=O)c1ccccc1C`, for which the inhibition is -9.77%. As for `O=C(c1ccccc1)N1CCC2(CC1)OCCO2`, the inhibition was -4.39%. The value for `CCN=C1SC(C(=O)Nc2cccc(Cl)c2)CC(=O)N1CC` (stereo not drawn) was 2.07%; that for `O=C(c1cc2nc(-c3ccccc3)cc(-c3ccccc3)n2n1)N1CCCC1` was -3%; that for `CN1CCN(C(=O)c2cc3nc(-c4ccccc4)cc(-c4ccccc4)n3n2)CC1` was 4.38%. Regarding `CCCCn1c(=O)c(CCC(=O)OCC(=O)NC(=O)NCCC(C)C)nc2ccccc21`, the inhibition is -5.41%. Consider `On1nnc2ccc(C(F)(F)F)cc21`, for which the inhibition was 0.915%. For `S=C1NC2=C(CCCC2)C2(CCCCC2)N1`, the inhibition was 3.82%. Turning to `Cc1cccc(C)c1OCc1nc2ccccc2[nH]1`, the inhibition was -5.31%. `N=c1n(CCN2CCOCC2)c2ccccc2n1CC(=O)c1ccc(Cl)c(Cl)c1`: the inhibition is 17.4%.

On to `N=c1n(CCN2CCCCC2)c2ccccc2n1CC(O)c1ccc(Cl)c(Cl)c1` (stereo not drawn), for which the inhibition was 57.5%.

Consider `Cc1ccc2nc(/C(C#N)=C\c3cc(O)ccc3[N+](=O)[O-])[nH]c2c1`, for which the inhibition is -7.37%. Turning to `N#C/C(=C\c1ccc(OC(=O)c2ccc(Br)s2)cc1)c1nc2ccccc2[nH]1`, the inhibition is 66.1%. As to `N#C/C(=C\c1ccc(OC(=O)c2cccs2)cc1)c1nc2ccccc2[nH]1`, the inhibition was 28.1%. Take `Cc1ccc2nc(/C(C#N)=C/c3ccc(-c4cccc([N+](=O)[O-])c4)o3)[nH]c2c1`: the inhibition is 1.74%.

As to `CN(Cc1nc(Cc2cccc(C(F)(F)F)c2)no1)C1CC(C)(C)NC(C)(C)C1`, the inhibition was 4.06%. `COc1ccc(C(=O)NCC(=O)OCC(=O)NCCC2=CCCCC2)cc1`: the inhibition was 1.25%. Take `CCN(CC)S(=O)(=O)c1ccc(-c2nnc(SCC(N)=O)n2CC)cc1`: the inhibition is -3.31%. For `CSc1ncc(CO)n1Cc1ccccc1`, the inhibition was -4.14%.

Take `O=C(O)c1ccc(CS(=O)(=O)Cc2ccccc2F)o1`: the inhibition was -18.6%. As to `COc1ccc(-c2[nH]ncc2CN2CCCN(c3ccccc3)CC2)c(F)c1`, the inhibition was -1.64%.

Turning to `COc1ccc(-c2[nH]ncc2CN2CCN(c3ccc(F)cc3)CC2)cc1`, the inhibition is -12.3%.
